Screening results as filed in PubChem BioAssay.
Peg3 prom inh: reduces Peg3 promoter-driven luciferase expression in HeLa. HeLa PEG-Prom luciferase reporter, luminescence, overnight. inhibition, % at 20 µM. 1.7% of 360,000 active;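 active = inhibition of at least 50% at 20 µM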
LGR2 inh: inhibitors of bursicon-induced Drosophila LGR2 receptor cAMP signaling | HEK293 LGR2, CRE-luciferase, bursicon-stimulated, 4 h | inhibition, % at 9.99 µM | 0.35% of 380,000 active | AID 720647;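 active = drop in luminescence signal, shown as inhibition above about 50% in the replicate tests, limit read from the data, passing the limit was not always enough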;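 also: agonist challenge used bursicon conditioned medium at about half maximal strength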
HSP90 refold inh: blocks HSP90-mediated luciferase refolding in reticulocyte lysate | Rabbit reticulocyte lysate, luciferase refolding luminescence, 3 h | inhibition, % at 5.6 µM | 0.91% of 290,000 active;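 active = inhibition above the screen-wide mean plus 3 SD, computed separately per campaign, cut at about 16% in these data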;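 also: 0% = DMSO wells and 100% = 60 µM geldanamycin wells; inhibitors lower the luminescence because luciferase stays unfolded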
CF NFkB block: blocks PAF-induced NF-kB reporter in cystic fibrosis cells; KKLEB NF-kB-GFP reporter, GFP fluorescence overnight; inhibition, % at 5 µM; 0.86% of 360,000 active;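 active = at least 50% inhibition at 5 µM, scaled per plate between neutral and stimulator controls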;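 also: PAF is a Pseudomonas aeruginosa culture filtrate used as stimulus; plate controls were PAF-stimulated DMSO wells for no effect and unstimulated DMSO wells for full effect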
KKLEB tox: counter-screen for CF NF-kB inhibitors: cytotoxicity; AID 602141; KKLEB CF airway cells viability, ATPlite luminescence, overnight; active compounds read low; cells stimulated with P. aeruginosa culture filtrate; activity change (cytotoxicity), % at 5 µM; 0.36% of 360,000 active;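 active = corrected activity change at or below -50% at 5 µM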
Mdm2-MdmX inh: inhibitors of human Mdm2/MdmX interaction; O15151+Q00987; SaOS-2 split-luciferase Mdm2/MdmX complementation, luminescence; 3% of 330,000 active; inhibition, % at 8 µM;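 active = inhibition of at least 50% at 8 µM in the primary screen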
Mdm2-MdmX conf: human Mdm2/MdmX binding inhibition, confirmed | 55% of 10,000 active | luminescent assay | shares compounds with Mdm2-MdmX inh | inhibition, % at 8 µM; in the data active = inhibition above about 40%
Full FLuc ctr: counter-screen for Mdm2/MdmX inhibitors: full-length luciferase. 77% of 6,200 active. AID 504607. SaOS-2 full-length luciferase counterscreen, luminescence. shares compounds with Mdm2-MdmX inh. inhibition, % at 8 µM;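 active = mean inhibition at 8 µM reaching about 37%, which flags the compound as non-specific, limit read from the data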;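 also: p53-null SaOS-2 cells with luciferase driven by a doxycycline-inducible promoter; compound on cells about two nights before reading with doxycycline added after day one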
Starred values were filed as active, the others as inactive; ? = inconclusive; . = no result given. Only some compounds are listed: those with a hit (about 3.6% of all), similar ones and a draw of the others.

SMILES	Peg3 prom inh	LGR2 inh	HSP90 refold inh	CF NFkB block	KKLEB tox	Mdm2-MdmX inh	Mdm2-MdmX conf	others
COc1ccc(S(=O)(=O)Nc2ccc3c(c2)CC(=O)N([C@@H](C)CO)C[C@H](C)[C@H](CN(C)S(=O)(=O)c2cn(C)cn2)O3)cc1	.	9.7	.	.	.	.	.
COCC(=O)Nc1ccc2c(c1)OC[C@@H](C)N(Cc1cccnc1)C[C@@H](C)[C@@H](OC)CN(C)C2=O	.	-9.3	.	.	.	.	.
O=C(/C=C1\C(=O)Nc2ccccc21)/C=C1\C(=O)Nc2ccccc21	25.7	12.0	14.0	8.1	-4.3	.	.
COC(=O)c1cccc(Nc2c3c(nc4ccccc24)CCC3)c1	25.9	-2.4	-0.7	-1.5	-45.0	64.2*	67.6*	Full FLuc ctr=63.5*
ON=C1c2ccccc2-c2ccc(O)cc21	-255.7	-55.6	.	-2.6	8.4	.	.
O=C(Cn1cnc([N+](=O)[O-])c1)Nc1cc(Oc2ccc(Cl)cc2Cl)cc([N+](=O)[O-])c1	49.2	.	-1.5	0.9	-6.0	55.6*	25.6
COc1cc(/C=N/Nc2ccc(C(=O)O)cc2)cc(OC)c1OC	-142.7	-19.7	11.4	9.2	-0.7	21.5	.
Cc1cc(C)cc(NC2=NC3(CCCCC3)N=C(N)N2)c1	21.6	.	-2.6	0.1	-5.4	59.3*	53.0*	Full FLuc ctr=73.0*
COCC(=O)N[C@H]1CC[C@@H](CC(=O)NCc2ccc(Cl)cc2)O[C@H]1CO	.	-17.8	.	.	.	.	.
O=C(Oc1ccc(/C=N/Nc2ccccc2)cc1)c1ccccc1	11.5	.	-6.3	-12.8	-15.1	-7.8	.
COc1ccc(/C=N/NC(=O)c2ccoc2C)cc1COc1c(C)cccc1C	-92.6	.	-1.0	-22.2	1.8	75.5*	31.9
C[C@@H]1CN([C@@H](C)CO)C(=O)c2cccc(NC(=O)NC3CCCCC3)c2O[C@H]1CN(C)S(=O)(=O)c1ccc(Cl)cc1	.	-22.7	.	.	.	.	.
COc1ccc(-c2cnc3c(c2)C(=O)N([C@@H](C)CO)C[C@@H](C)[C@@H](CN(C)C(=O)Cc2ccccn2)O3)cc1	.	-1.3	.	.	.	.	.
CCCCn1c(=O)[nH]c(=O)c2c1nc(-c1ccc(-c3ccccc3)cc1)n2C	-1.3	1.9	6.5	5.6	-7.6	62.3*	35.4	Full FLuc ctr=94.4*
CC(=O)Nc1ccc(NS(=O)(=O)c2ccc(-c3cnc(C4CC4)o3)cc2)cc1	6.8	4.6	-1.7	-15.7	-11.3	42.7	.
COc1ccc([N+](=O)[O-])cc1NC(=O)c1cccs1	8.2	20.5	5.5	-50.9	4.5	15.1	.
Cc1cc(C)cc(NC(=O)NCC2CCN(Cc3cc(C)ccc3C)CC2)c1	84.3*	-1.6	-0.5	6.3	-17.5	50.0*	36.1
Cc1ccc(-c2nc(CS(=O)(=O)CC(=O)NCCCN(Cc3ccccc3)C(C)C)c(C)o2)cc1	4.0	15.3	1.3	1.5	6.8	48.1	.
CCC1(CC)Nc2ccccc2C(=O)N1c1ccc(OC)cc1	-159.9	-2.6	10.6	7.8	-17.9	-15.9	.
CC=Cc1ccc2n(c1=O)C[C@@H]1[C@@H](CO)[C@H](C(=O)NCC)[C@H]2N1C(=O)c1ccc(F)cc1 (mixture of isomers)	.	-7.4	.	.	.	.	.
CCOC(=O)c1ccccc1NC(=O)c1cn(-c2ccc(OC)cc2)c(=O)c2ccccc12	49.6	-6.0	2.6	17.7	-22.7	44.8	.
CCCCn1c(=N)n(CC(=O)c2ccco2)c2ccccc21	-3.7	18.0	1.0	-3.3	7.7	-10.7	.
COc1ccc(/C=N/OC/C(O)=C(\C#N)c2nc3ccccc3[nH]2)cc1OC	2.5	-4.6	-1.0	-3.1	-0.9	72.9*	24.9
O=C(C[C@@H]1C[C@H]2c3cc(NC(=O)c4ccc5c(c4)OCO5)ccc3O[C@H]2[C@H](CO)O1)NCc1cc(F)ccc1F	.	-0.9	.	.	.	.	.
O=C(CCS(=O)(=O)c1ccccc1)Nc1nc(-c2ccc(F)cc2)cs1	-8.9	4.5	0.3	8.1	-14.9	60.0*	43.2*	Full FLuc ctr=53.0*
SMILES	Peg3 prom inh	LGR2 inh	HSP90 refold inh	CF NFkB block	KKLEB tox	Mdm2-MdmX inh	Mdm2-MdmX conf	others
O=C1N(c2ccccc2C(F)(F)F)O[C@]1(c1ccccc1)C1CCCC1	77.5*	6.7	.	46.6	0.6	79.3*	53.2*	Full FLuc ctr=50.2*
CCN(CC)c1ccc(C(=O)OCC(=O)Nc2cc3oc4ccccc4c3cc2OC)cc1	-3.1	14.4	-2.5	19.2	0.0	50.5*	26.4
Cc1ccccc1S(=O)(=O)N[C@@H]1CC[C@H](CCn2cc(-c3ccc(F)cc3)nn2)O[C@H]1CO	.	0.9	.	.	.	.	.
O=[N+]([O-])c1ccc(-c2ccc(/C=N/O)o2)cc1	-137.2	-67.9	2.2	-25.5	-0.1	-5.9	.
Cc1ccc(CSc2nc3ccccc3cc2C=O)cc1	12.5	.	-1.0	38.8	0.8	64.0*	64.8*	Full FLuc ctr=80.0*
C[C@H](CO)N1C[C@H](C)[C@H](CN(C)C(=O)c2cccnc2)Oc2ncc(-c3ccc(C#N)cc3)cc2C1=O	.	-7.7	.	.	.	.	.
CCN(CC)CCNC(=O)CCc1c(C)nc2c(c(C)nn2-c2ccc(C)cc2)c1C	73.2*	2.7	4.3	17.4	-11.1	61.3*	32.1
CCN1CCN(c2ccc(S(=O)(=O)N3CCCCC3)cc2NC(=O)COc2ccccc2)CC1	14.9	5.8	.	15.0	6.5	29.7	.
Cn1ncc(N=Cc2c(O)ccc3ccccc23)c1C(=O)Nc1cccc(Cl)c1	17.4	?	1.6	5.0	-31.3	61.2*	0.2
Cc1ccc(-n2nnnc2SCC(=O)Nc2ccc3c(c2)OCCO3)cc1C	-12.8	.	3.0	-1.5	3.7	5.6	.
Cc1cc(C)cc(Nc2nc3ccccc3c(=O)[nH]2)c1	-43.6	-24.0	1.4	7.2	2.6	9.8	.
COc1ccc(-c2nn(-c3ccccc3)cc2/C=N/NC(=O)c2ccc(Br)o2)cc1	89.6*	.	-1.1	-24.8	14.4	68.5*	-37.8
Nc1ncnc(Nc2ccc(F)cc2)n1	-30.6	12.9	-0.1	2.6	-13.3	15.5	.
Cc1ccc(S(=O)(=O)CCC(=O)Nc2nc(-c3ccccn3)cs2)cc1	17.6	-7.7	.	13.5	1.1	66.7*	29.4
